Among the data in PubChem BioAssay (NCATS) are max response, outcome and Potency values, retold here.

In assay [1] the test system is HaCat. As to the kind of experiment: Cytotoxic Profiling of Annotated Libraries Using Quantitative High-Throughput Screening (AID 1296008). Further: potency means the concentration at half of the fitted maximal effect. On max response: on the % scale 0 is the no-effect control and ±100 the full control effect. The conditions noted are these: Five cell lines viability, CellTiter-Glo ATP luminescence, 48-72 h; max response: active compounds read low. A digest of the protocol: (§1)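 Cytotoxicity was measured as CellTiter-Glo ATP luminescence, read after 10 min at room temperature. Compound treatment of the cells lasted 48 or 72 hr at 37 degrees Celsius in a qHTS format.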
(In ATP-based viability assays light output follows the ATP content of the culture.)

Another assay has as its system KB-3-1. Described as above. To be noted: Five cell lines viability, CellTiter-Glo ATP luminescence, 48-72 h; max response: active compounds read low. The essentials: as §1
The test system of a further assay is NIH3T3. Described as above. To be noted: Five cell lines viability, CellTiter-Glo ATP luminescence, 48-72 h; max response: active compounds read low. A digest of the protocol: as §1
The test system of assay [2] is HACAT. As to the kind of experiment: qHTS assay to identify novel small-molecules to repurpose for Merkel cell carcinoma treatment (AID 1296009). The conditions noted are these: MCC and control cell lines, CellTiter-Glo viability, 72 h; series mostly up to 44.8 µM. The essentials: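 After compound transfer in DMSO, plates were kept 72 hr at 37 degree celsius. Luminescent ATP signal from CellTiter-Glo served as viability measure, normalized against DMSO and no-cell controls.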

The structures appear in SMILES notation. Inconclusive results are not listed. Active and inactive are the calls of the source. The call rests on the fitted dose curve; in most records, active means well fitted inhibition curve with a large enough effect; inconclusive means small, poorly fitted or top-dose-only effect; inactive means flat fitted curve, though single readings scatter.
Further: nearly all actives have a fitted effect of over 60% in size.

`C=CC1(C)C=C2C(=O)OC(=O)C3=C(CCCC3(C)C)C2(O)CC1` (stereo not given): the max response in the assay with HaCat [1] is 1.65% (inactive); in the assay with KB-3-1, 7.97% (inactive); with NIH3T3 it was 0.193% (inactive).

Regarding `C=CC(C)(O)CC/C=C(\C)C(=O)OC1C(O)C(CO)OC(OC(=O)C23CCC(C)(C)CC2C2=CCC4C5(C)CCC(OC6OC(COC7OCC(OC(C)=O)C(O)C7OC7OC(COC(C)=O)C(O)C(O)C7O)C(O)C(O)C6O)C(C)(C)C5CCC4(C)C2(C)C(O)C3O)C1OC1OCC(OC2OCC(O)C(OC3OCC(O)C(O)C3O)C2O)C(O)C1O` (stereo not given), the max response in the assay with HaCat [1] is -19.8% (inactive); in the assay on KB-3-1, 4.25% (inactive); in the assay with NIH3T3, -2.07% (inactive).

Consider `NC(=O)c1csc(C2OC(CO)C(O)C2O)n1` (stereo not given), for which the max response was 2.41% (inactive) with HaCat [1] and -7.35% (inactive) in the assay with NIH3T3. Besides, the compound was classed as inactive in the assay on KB-3-1.

In the case of `Cc1cc(C)c2c(N)c(C(=O)NCc3ccc(Cl)cc3)sc2n1`, the max response is -6.45% (inactive) with HaCat [1], -4.61% (inactive) with KB-3-1 and -1.38% (inactive) in the assay with NIH3T3.

With `COC(=O)c1cc(OC)c(O[C@@H]2O[C@@H](C)[C@H](O)[C@@H](O)[C@H]2O)c(OC)c1`, the values for the max response in the assay with HaCat [1], in the assay with KB-3-1 and in the assay with NIH3T3 were -17.1% (inactive), 4.85% (inactive) and 2.7% (inactive), respectively.

As to `CC(C)(F)C[C@@H](N[C@@H](c1ccc(-c2ccc(S(C)(=O)=O)cc2)cc1)C(F)(F)F)C(=O)NC1(C#N)CC1`, the max response in the assay with HaCat [1] was -33% (inactive); in the assay with NIH3T3 it was -4.72% (inactive). Further, the call with KB-3-1 was inactive.

For the compound `Cc1onc(C(=O)N2CCN(C(c3ccc(Cl)cc3)c3ccc(Cl)cc3)CC2)c1[N+](=O)[O-]`, the values for the max response in the assay on HaCat [1] and in the assay on KB-3-1 were 0.662% (inactive) and -21.9% (inactive), respectively. In addition, the Potency in the assay on NIH3T3 was 731 nM (active).

Turning to `CC1=C2C(O)C(=O)OC(c3ccoc3)C2(C)CCC1O` (stereo not given), the result in the assay with HaCat [1] and with KB-3-1 was inactive. Moreover, the max response in the assay with NIH3T3 was 3.37% (inactive). For the same compound, the Potency entry with HACAT [2] is “inactive”.
